# Measured values from PubChem BioAssay.
# Activity calls are given as the source filed them.
# Columns and labels:
# [1] = tested on: PRMT1 (protein arginine N-methyltransferase 1); experiment: small molecules binding arginine methyltransferase PRMT1 – biochemical, small-molecule microarray, 635 nm fluorescence, primary screen (AID 1088); settings: higher = more signal;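 note: binding of Prmt1 protein to compounds spotted on small-molecule microarray slides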
# [2] = growth effects on S. cerevisiae YJM789 – YJM789 clinical isolate, OD600, 24 h, basal, primary screen (AID 1089); settings: higher = more signal, called active from +8 up or from −8 down;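 note: growth of clinical yeast isolate S. cerevisiae YJM 789 seeded 1000 cells per well; test concentration not given here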
# [3] = S. pombe growth modifiers, basal conditions – strain 972, OD600, 24 h, no modulator, primary screen (AID 1090);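 note: basal condition with compound alone and no growth modifier present; test concentration not given here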; settings: S. pombe 972 growth, higher = more signal, called active from +8 up or from −8 down
# [4] = budding yeast growth modifiers under rapamycin – strain BY4716, OD600, 96 h, primary screen (AID 1091); note: test concentration not given here; settings: S. cerevisiae BY4716 + rapamycin, higher = more signal, called active from +8 up or from −8 down
# [5] = biological target: Torsin-1A-interacting protein 2 (Homo sapiens) (UniProt Q8NFQ8); experiment: small molecules binding lysate-expressed LULL1 – cell lysate, human LULL1 lysate, 635/667 nm fluorescence, primary screen (AID 1092); settings: small-molecule microarray, hLULL1 lysate binding, 635 nm fluorescence; higher = more signal;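 note: probe is lysate of COS7 cells overexpressing human LULL1; score merges per-feature 667 nm fluorescence with signal-to-noise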
# [6] = optical density change of DRC41 E. coli – strain DRC41, OD650, 24 h, E. coli filamentation project, primary screen (AID 1093);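 note: MC1000 strain lacking acrAB efflux and sulA so SOS filamentation is blocked; test concentration not given here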; settings: E. coli DRC41 growth, higher = more signal, called active from +8 up or from −8 down
# [7] = probe aLefty2 binding to arrayed compounds – biochemical, biotinylated probe, 635/667 nm fluorescence, primary screen (AID 1094); settings: small-molecule microarray, higher = more signal;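 note: score merges spot fluorescence near 667 nm with spot signal-to-noise ratio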
# [8] = tested on: Noggin (protein binding on small-molecule microarray); experiment: small molecules binding Noggin protein – biochemical, 635/667 nm fluorescence, primary screen (AID 1095); settings: 635 nm fluorescence, higher = more signal;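 note: score merges 667 nm feature fluorescence with signal to noise over triplicate slides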
# [9] = biological target: Neurogenic locus notch homolog protein 3 (Homo sapiens) (UniProt Q9UM47); experiment: small molecules binding NOTCH3 protein – biochemical, 635/667 nm fluorescence, primary screen (AID 1096); settings: small-molecule microarray, 635 nm fluorescence, higher = more signal
# [10] = probe aEGFR binding to arrayed compounds – biochemical, biotinylated probe, 635/667 nm fluorescence, primary screen (AID 1097); settings: small-molecule microarray, higher = more signal;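 note: probe is a biotinylated anti-EGFR antibody binding compounds printed on slides; score combines fluorescence near 667 nm and signal to noise of each spot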
# Chain of Neurogenic locus notch homolog protein 3 (Homo sapiens) (Q9UM47 whole entry, looked up): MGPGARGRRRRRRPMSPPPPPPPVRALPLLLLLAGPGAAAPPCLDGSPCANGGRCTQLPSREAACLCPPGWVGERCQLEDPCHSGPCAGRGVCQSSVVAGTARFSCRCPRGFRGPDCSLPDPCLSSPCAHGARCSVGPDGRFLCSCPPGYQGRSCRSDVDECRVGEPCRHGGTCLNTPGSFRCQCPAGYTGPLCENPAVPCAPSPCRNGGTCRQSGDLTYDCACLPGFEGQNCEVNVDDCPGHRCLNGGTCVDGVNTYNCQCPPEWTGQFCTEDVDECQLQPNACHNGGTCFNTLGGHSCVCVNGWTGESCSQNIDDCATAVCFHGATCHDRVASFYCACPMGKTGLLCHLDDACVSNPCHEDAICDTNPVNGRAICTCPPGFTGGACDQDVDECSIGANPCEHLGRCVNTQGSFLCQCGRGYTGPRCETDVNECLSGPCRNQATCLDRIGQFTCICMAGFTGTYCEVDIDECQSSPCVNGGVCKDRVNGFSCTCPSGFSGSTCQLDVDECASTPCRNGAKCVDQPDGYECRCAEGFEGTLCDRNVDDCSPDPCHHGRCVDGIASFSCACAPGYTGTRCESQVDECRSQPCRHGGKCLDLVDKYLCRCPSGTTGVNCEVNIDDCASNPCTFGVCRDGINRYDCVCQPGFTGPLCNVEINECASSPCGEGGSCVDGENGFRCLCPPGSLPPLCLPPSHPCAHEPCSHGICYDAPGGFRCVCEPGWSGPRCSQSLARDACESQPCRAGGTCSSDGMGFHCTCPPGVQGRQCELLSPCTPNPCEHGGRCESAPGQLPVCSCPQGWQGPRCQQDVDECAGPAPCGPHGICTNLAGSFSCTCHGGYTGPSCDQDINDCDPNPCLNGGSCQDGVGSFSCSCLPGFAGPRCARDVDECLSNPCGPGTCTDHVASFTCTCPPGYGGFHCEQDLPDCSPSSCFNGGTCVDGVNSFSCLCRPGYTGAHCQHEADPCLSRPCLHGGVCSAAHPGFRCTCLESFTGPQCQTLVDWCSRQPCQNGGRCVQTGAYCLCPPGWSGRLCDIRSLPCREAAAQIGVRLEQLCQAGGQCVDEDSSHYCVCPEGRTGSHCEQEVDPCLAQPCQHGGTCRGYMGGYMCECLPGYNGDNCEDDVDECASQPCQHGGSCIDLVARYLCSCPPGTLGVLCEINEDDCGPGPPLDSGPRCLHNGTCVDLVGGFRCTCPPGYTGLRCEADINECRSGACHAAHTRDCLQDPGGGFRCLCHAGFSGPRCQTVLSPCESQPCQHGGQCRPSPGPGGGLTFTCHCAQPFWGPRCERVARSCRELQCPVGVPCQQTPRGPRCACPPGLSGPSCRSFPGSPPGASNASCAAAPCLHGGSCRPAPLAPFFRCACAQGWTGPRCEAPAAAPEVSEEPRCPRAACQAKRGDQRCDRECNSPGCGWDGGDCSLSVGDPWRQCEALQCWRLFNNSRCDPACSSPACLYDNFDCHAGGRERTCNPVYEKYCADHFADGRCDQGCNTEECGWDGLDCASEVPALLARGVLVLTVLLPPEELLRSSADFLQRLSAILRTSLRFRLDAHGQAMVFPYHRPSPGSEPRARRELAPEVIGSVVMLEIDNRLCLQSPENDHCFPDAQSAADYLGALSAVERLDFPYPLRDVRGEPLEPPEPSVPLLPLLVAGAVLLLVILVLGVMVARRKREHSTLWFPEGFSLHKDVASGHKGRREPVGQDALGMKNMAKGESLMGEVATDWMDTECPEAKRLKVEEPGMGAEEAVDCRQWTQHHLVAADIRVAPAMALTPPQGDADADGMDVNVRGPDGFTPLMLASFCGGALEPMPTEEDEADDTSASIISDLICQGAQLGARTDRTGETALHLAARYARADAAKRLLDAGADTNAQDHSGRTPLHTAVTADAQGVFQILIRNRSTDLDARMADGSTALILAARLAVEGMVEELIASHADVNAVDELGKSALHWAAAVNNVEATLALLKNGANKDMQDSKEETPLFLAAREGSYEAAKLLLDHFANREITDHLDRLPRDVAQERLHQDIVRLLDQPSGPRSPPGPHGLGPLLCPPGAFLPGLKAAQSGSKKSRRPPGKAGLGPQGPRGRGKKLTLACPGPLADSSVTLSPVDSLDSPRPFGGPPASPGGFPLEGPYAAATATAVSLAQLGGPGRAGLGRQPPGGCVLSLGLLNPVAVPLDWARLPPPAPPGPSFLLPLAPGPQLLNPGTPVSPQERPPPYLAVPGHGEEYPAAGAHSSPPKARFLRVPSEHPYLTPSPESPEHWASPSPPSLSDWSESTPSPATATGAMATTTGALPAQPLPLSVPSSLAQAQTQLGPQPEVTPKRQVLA
# Chain of Torsin-1A-interacting protein 2 (Homo sapiens) (Q8NFQ8 whole entry, looked up): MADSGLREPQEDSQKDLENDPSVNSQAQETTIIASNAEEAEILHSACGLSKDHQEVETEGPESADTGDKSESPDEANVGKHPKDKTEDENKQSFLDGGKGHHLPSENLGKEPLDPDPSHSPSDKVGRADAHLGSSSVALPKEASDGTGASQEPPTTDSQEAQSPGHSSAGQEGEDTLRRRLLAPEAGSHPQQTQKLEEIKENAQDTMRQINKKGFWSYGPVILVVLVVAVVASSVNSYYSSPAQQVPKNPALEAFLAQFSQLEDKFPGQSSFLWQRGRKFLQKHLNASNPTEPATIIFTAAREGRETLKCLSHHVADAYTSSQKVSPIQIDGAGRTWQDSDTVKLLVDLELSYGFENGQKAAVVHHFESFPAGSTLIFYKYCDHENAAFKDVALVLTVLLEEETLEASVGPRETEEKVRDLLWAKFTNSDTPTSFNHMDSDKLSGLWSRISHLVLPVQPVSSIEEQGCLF
Compound,composite z-score [1],z-score [2],z-score [3],z-score [4],composite z-score [5],z-score [6],composite z-score [7],composite z-score [8],composite z-score [9],composite z-score [10]
CCOC(=O)C[C@H]1[C@H](OC(=O)c2ccc(C(=O)c3ccccc3)cc2)[C@@H](NC(=O)c2ccccc2)c2cc(OCCCO)ccc2N1C(=O)c1ccc2ccccc2n1,0.81,-0.121 (inactive),-0.429 (inactive),0.443 (inactive),1.54,0.104 (inactive),0.418,0.0946,1.03,-0.142
COc1cccc(-c2cccc(=O)o2)c1,0.274,-1.24 (inactive),-3.46 (inactive),1.42 (inactive),-0.33,0.696 (inactive),0.716,0.335,-0.476,0.08
NC(=O)NCC#Cc1ccc2c(c1)[C@]1(C(=O)N2)[C@H](C(=O)Nc2nc3ccccc3s2)[C@H]2C(=O)O[C@H](c3ccccc3)[C@H](c3ccccc3)N2[C@@H]1c1ccccc1OCCO,1.54,1.17 (inactive),1.33 (inactive),3.48 (inactive),3.85,1.5 (inactive),-0.351,1.61,1.06,0.506
C=C(/C(=C/C[C@H](OC(C)=O)c1ccc(CO)o1)c1cc(C(=O)OC)ccc1OC)C(C)C,0.57,1.02 (inactive),-0.967 (inactive),0.0168 (inactive),0.381,0.865 (inactive),-0.0485,0.58,0.368,-0.0206
CN1C(=O)C2C=CC(C(O)C#Cc3ccccc3)N(N3CCCCC3)C2C1=O (stereo not given),0.436,0.54 (inactive),-0.126 (inactive),-0.296 (inactive),0.58,0.0497 (inactive),0.529,-0.287,0.964,0.647
COc1ccc(C#Cc2ccc3c(c2)[C@]2(C(=O)N3)[C@H](C(=O)Nc3nc4ccccc4s3)[C@H]3C(=O)O[C@H](c4ccccc4)[C@H](c4ccccc4)N3[C@@H]2c2ccc(O)cc2)cc1,1.55,2.2 (inactive),0.98 (inactive),0.172 (inactive),3.26,0.943 (inactive),-0.0353,1.82,1.02,0.398
O=C1c2ccccc2[C@](Cc2ccccc2I)(C(=O)NCCN2CCOCC2)[C@H](c2ccc(CO)cc2)N1C1CCCCC1,1.43,-0.139 (inactive),-0.156 (inactive),0.216 (inactive),1.53,1.09 (inactive),0.227,1.12,1.06,0.521
C#C[C@H](O[Si](C#Cc1ccc(Oc2ccccc2)cc1)(C(C)C)C(C)C)c1ccccc1,1.23,-0.824 (inactive),-19.1 (active),-0.42 (inactive),1.02,-0.547 (inactive),-0.0666,0.531,0.185,-0.0286
COc1ccc(CCNC(=O)[C@@]2(Sc3ccc(C)cc3)CC(=O)N(C3Cc4ccccc4C3)[C@@H]2c2ccc(CO)cc2I)cc1,0.789,0.534 (inactive),-2.75 (inactive),3.02 (inactive),1.99,0.171 (inactive),0.119,-1.37,-0.0239,-0.172
O=C(c1ccccc1)N1Cc2ccccc2C[C@@]2(COC(c3ccc(OCCCO)cc3)=N2)C1=O,1.55,-1.1 (inactive),-11.1 (active),3.57 (inactive),3.39,0.0571 (inactive),0.0478,0.779,1.04,-0.0439
C=CCOC(=O)[C@@H]1[C@H]2C(=O)O[C@H](c3ccccc3)[C@H](c3ccccc3)N2[C@H](c2ccc(OCCOC(=O)[C@H]3C[C@H]4C(=O)N5CCC[C@H]5C(=O)N4[C@H]3c3ccc(O)cc3)cc2)[C@@]12C(=O)Nc1ccc(I)cc12,1.54,0.825 (inactive),0.267 (inactive),3.14 (inactive),1.95,0.553 (inactive),-0.203,1.46,1.07,-0.119
CC(C)OC(=O)C=C1C[C@@H](c2ccccn2)O[C@@H](c2ccccn2)O1,0.875,-0.0723 (inactive),0.228 (inactive),-1.36 (inactive),0.0473,0.0183 (inactive),-0.224,1.25,0.0527,0.0494
CC(CO)N1C(=O)[C@@H]2C3C(=O)OCCC/C=C\[C@H]3OC23C=CCN(C(C)(C)C)C(=O)[C@@H]13 (stereo not given in full),0.0207,-0.226 (inactive),-0.911 (inactive),-0.706 (inactive),0.478,-0.0054 (inactive),-0.216,0.0872,0.201,-0.0905
C=CCN1C(=O)[C@@]2(CC=C)N=C(c3ccc(OCCCO)cc3)O[C@H]2c2ccccc21,1.54,-3.69 (inactive),-4.72 (inactive),0.764 (inactive),3.6,1.47 (inactive),0.357,1.33,0.874,0.297
C[C@H]1C2[C@H](Cc3ccccc3)NC(=O)[C@]23C(=O)N[C@H](Cc2ccccc2)C(=O)N2CCC[C@H]2C(=O)NC/C=C\C/C=C/C3[C@@H]2O[C@]12C (stereo not given in full),0.178,-0.662 (inactive),-1.06 (inactive),-1.19 (inactive),0.392,0.132 (inactive),-0.175,0.177,0.492,-0.13
COC(=O)[C@@]1(CCS(=O)(=O)c2ccccc2)N=C(c2ccc(OCCCO)cc2)O[C@H]1c1ccccc1CN=[N+]=[N-],1.38,0.265 (inactive),1.18 (inactive),34.4 (active),3.01,0.706 (inactive),0.0054,0.338,1,0.127
O[C@@H](Cc1ccccc1)[C@H]1C2C=CCCC=C2CN1Cc1cccc(Cl)c1 (stereo not given in full),1.42,-0.14 (inactive),-2.92 (inactive),-0.742 (inactive),1.17,1.35 (inactive),-0.101,0.728,1.12,-0.0039
COCCCNC(=O)[C@]1(CCC(=O)OC(C)(C)C)N=C(c2ccc(OCCCO)cc2)O[C@@H]1c1ccccc1CN=[N+]=[N-],1.54,0.15 (inactive),0.556 (inactive),-0.78 (inactive),2.92,-0.613 (inactive),0.0894,0.33,0.89,-0.0315
CCOC(=O)C1=C[C@@H](C(C)(C)C)N(S(=O)(=O)c2ccc(C)cc2)[C@H]1c1ccc(F)cc1,1.5,0.518 (inactive),1.95 (inactive),1.92 (inactive),3.07,-1.02 (inactive),-0.0341,0.989,1.07,-0.0004
CCc1cccc(NC(=O)O[C@H]2[C@H](OC(=O)Nc3ccccc3-c3ccccc3)[C@@H](OC(=O)Nc3ccccc3-c3ccccc3)[C@@H](OC)O[C@@H]2CO)c1,1.53,0.182 (inactive),1.42 (inactive),-2.51 (inactive),3.43,-1.31 (inactive),0.126,0.666,1.07,0.0506
C=CCC(OC(C)=O)[C@@H]1[C@@H](N(Cc2ccc(-c3cccc(C(F)(F)F)c3)o2)C(=O)c2ccc(C)cc2)c2cc(OCCCO)ccc2N1C(=O)Cc1ccc2ccccc2c1 (stereo not given in full),0.0457,0.677 (inactive),-0.0286 (inactive),0.303 (inactive),-0.0958,1.6 (inactive),-0.0674,-0.408,-0.624,-0.108
COC(=O)[C@]1(CCC(=O)OC(C)(C)C)N=C(c2ccc(OCCCO)cc2)O[C@@H]1c1ccccc1CN=[N+]=[N-],1.52,0.339 (inactive),0.419 (inactive),15.2 (active),2.07,-0.511 (inactive),0.271,-0.146,0.51,0.124
COc1ccc([Si](C)(C)[C@H]2[C@H](CC(=O)N3Cc4ccccc4C[C@H]3CO)O[C@@]3(C(=O)N(Cc4cccc(N5CCC5=O)c4)c4ccccc43)[C@@H]2C)cc1,1.57,-0.441 (inactive),0.716 (inactive),1.98 (inactive),2.26,0.192 (inactive),-0.12,0.914,1.06,0.0478
COCCOC(=O)N1C(=O)[C@@]2(c3cc(C#CCC(C(=O)OC)C(=O)OC)ccc31)[C@H](c1ccccc1OCCO)N1[C@H](c3ccccc3)[C@H](c3ccccc3)OC(=O)[C@H]1[C@@H]2C(=O)N1CCN(c2ncccn2)CC1,1.54,2.01 (inactive),2.65 (inactive),7.01 (inactive),3.09,0.998 (inactive),-0.0557,1.28,1.08,0.032
O=C1c2ccccc2[C@](Cc2ccccc2I)(C(=O)NCC(F)(F)F)[C@H](c2ccc(CO)cc2)N1Cc1ccccc1Cl,1.53,-0.893 (inactive),-1.09 (inactive),-1.29 (inactive),3,-0.267 (inactive),-0.0283,0.496,0.958,-0.0409
C=C(C(=O)CC[C@@H](OC(=O)c1cccnc1)c1ccccc1OCCO)C(C)C,1.44,-0.73 (inactive),-0.177 (inactive),0.404 (inactive),-0.263,0.144 (inactive),-0.0666,0.535,0.272,-0.0703
COc1cc(COC(C)=O)ccc1OC(C)=O,0.491,-2.59 (inactive),-3.73 (inactive),-0.724 (inactive),0.418,3.13 (inactive),1.07,0.373,0.279,0.643
CC(C)C(O)C1C=CC2C(=O)N(c3ccccc3)C(=O)C2N1Nc1ccc([N+](=O)[O-])cc1 (stereo not given),0.118,0.307 (inactive),0.815 (inactive),0.834 (inactive),2.89,0.171 (inactive),0.0827,-0.0213,0.614,0.117
